Screening results: PubChem BioAssay, several laboratories
ADAM17 inh: inhibitors of human ADAM17. inhibition, % at 6.95 µM. recombinant ADAM17, EDANS/DABCYL FRET peptide cleavage. actives 0.83% (n = 370,000). AID 720648;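 active = inhibition above the mean of compounds lying between control limits plus 3 SD, set per campaign, cut at about 8.5% in these data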
APOBEC3G inh: blocks human APOBEC3G single-stranded DNA deamination. recombinant A3G, ssDNA deamination FAM/TAMRA fluorescence. Q9HC16. inhibition, % at 20 µM. actives 0.28% (n = 330,000);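 active = inhibition of at least 40% at 20 µM, with no more than 30% in the related APOBEC3A deaminase screen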
Target sequence (Q9HC16 whole entry, looked up): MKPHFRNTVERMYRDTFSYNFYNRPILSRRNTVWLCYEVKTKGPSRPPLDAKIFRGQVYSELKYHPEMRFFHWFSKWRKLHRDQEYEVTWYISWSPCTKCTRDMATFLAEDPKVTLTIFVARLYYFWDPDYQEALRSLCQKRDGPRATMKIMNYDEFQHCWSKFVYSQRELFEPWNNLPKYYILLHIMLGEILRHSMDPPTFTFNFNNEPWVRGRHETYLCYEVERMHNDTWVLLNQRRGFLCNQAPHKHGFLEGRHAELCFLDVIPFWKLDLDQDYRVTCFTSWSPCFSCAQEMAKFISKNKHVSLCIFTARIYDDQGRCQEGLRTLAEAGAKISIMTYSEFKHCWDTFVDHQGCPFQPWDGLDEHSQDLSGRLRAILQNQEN
APOBEC3A inh: blocks human APOBEC3A ssDNA deamination | recombinant A3A, FAM/TAMRA ssDNA deamination fluorescence | inhibition, % at 20 µM | actives 0.41% (n = 330,000);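 active = at least 40% inhibition at 20 µM here, with at most 30% in a related deaminase screen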
ADAM10 inh: ADAM10 inhibition, QFRET primary screen; inhibition, % at 7 µM; recombinant ADAM10, EDANS/DABCYL FRET peptide cleavage, 3 h; AID 720582; actives 0.62% (n = 370,000); O14672;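 active = inhibition above a per-campaign cutoff equal to the mean of compounds falling between control-based bounds plus 3 SD, cut at about 20% in these data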
CendR NRP1 mod: alters CendR peptide binding to human NRP-1 | FAM-RPARPAR peptide binding to NRP-1, fluorescence polarization | actives 0.85% (n = 360,000) | inhibition, % at 25 µM | AID 602438;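 active = inhibition or corrected inhibition above about 18%, plus a signal ratio from 0.5 to 1.5, limit read from the data, passing the limit was not always enough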
Of the large screens only hits and unclear results are named; the others gave an inactive call; ! = not active in a repeat. A selection: hits, their analogues and other compounds. The true share with any hit is near 2.4%.

S=C(Nc1ccccc1Oc1ccccc1)Nc1cccc(Cl)c1Cl	CendR NRP1 mod 28.2 (no result: APOBEC3G inh, APOBEC3A inh)
CNC(=S)NNC(=O)c1sc2cc(C(F)(F)F)cnc2c1-c1ccccn1	CendR NRP1 mod 23
CC[C@@H](C)CN1C(=O)N[C@@H](CCc2ccccc2)C(C(C)=O)=C1C	CendR NRP1 mod 28
O=C(CC1C(=O)NCCN1Cc1ccc(F)c(F)c1)NCCn1cccn1 (stereo not given)	CendR NRP1 mod 28
CN1CCN(S(=O)(=O)c2ccc(NC(=O)Nc3cccc(Cl)c3)cc2)CC1	CendR NRP1 mod 27
C[C@H]1[C@H](N(C)C)CC[C@@]23CCCN2C(=O)CCC[C@@H]13	none (no result: APOBEC3G inh, APOBEC3A inh, CendR NRP1 mod)
Fc1ccccc1NC(=S)Nc1cccc2cnccc12	CendR NRP1 mod 44
O=C(O/N=C1/CCSc2ccccc21)c1ccccc1	CendR NRP1 mod 26.0
O=C(Nc1nc2ncccn2c1-c1ccc(F)cc1)c1ccccc1	none (no result: APOBEC3G inh, APOBEC3A inh, CendR NRP1 mod)
O=C(CNC(=O)c1cccs1)N=Nc1c(O)[nH]c2ccc([N+](=O)[O-])cc12	CendR NRP1 mod 29.6
COc1cccc(CNC(=O)Cn2c(-c3ccccc3)cc(C(C)=O)c2C)c1	none (no result: APOBEC3G inh, APOBEC3A inh, CendR NRP1 mod)
CCC1=C(OC(=O)N(CC)CC)N2C(=O)OC(=NCCOC)[C@]2(Cc2ccccc2)[C@H]2C1=CC[C@H]1C(=O)N(CC(=O)OC)C(=O)[C@H]12	CendR NRP1 mod 35
COc1ccc(-c2cn(CCO)c(-c3ccc(Cl)nc3)n2)cc1	CendR NRP1 mod 17.5
Cc1[nH]nc(N=CC2=C(O)CC(C)(C)CC2=O)c1-c1ccccc1	CendR NRP1 mod 18.8!
CC(C)CN(CC(C)C)C(=O)c1ccc2c(c1)NC(=O)C(C)(C)O2	none (no result: APOBEC3G inh, APOBEC3A inh, CendR NRP1 mod)
Cc1cc(C)c(S(=O)(=O)Nc2ccc(O)cc2)c(C)c1	none
CN1CCN(C(=O)/C=C/c2cccc(Cl)c2)CC1	CendR NRP1 mod 25
C=CC[C@@H](CC(=O)N[C@H](CO)Cc1ccccc1)C(=O)N[C@@H](COC(=O)[C@@H](CC=C)CC(=O)OC(C)(C)C)Cc1c[nH]c2ccccc12	none
CCCC[C@H]1C2CC(OC(=O)Nc3cccc(Cl)c3)C(C2)[C@H]2CCCCN21 (stereo not given in full)	none (no result: APOBEC3G inh, APOBEC3A inh, CendR NRP1 mod)
COC(=O)C1=C(C)N(C)C(=NCc2ccccc2)NC1c1ccc(F)cc1 (stereo not given)	none (no result: APOBEC3G inh, APOBEC3A inh, CendR NRP1 mod)
COC(=O)C1=C(C)N(C)C(=NCc2cccc(C(F)(F)F)c2)NC1c1ccc(C(F)(F)F)cc1 (stereo not given)	none (no result: APOBEC3G inh, APOBEC3A inh, CendR NRP1 mod)
Cc1cccc(CNC(=O)C2CCC(=O)N(C3CCCC3)C2)c1 (stereo not given)	none
CCCn1c(NCc2ccccc2NS(=O)(=O)c2ccc(C)cc2)nc2ccccc21	none
Oc1ccccc1C=NCCN=Cc1ccccc1O	none
Cc1nn(-c2ccccc2)nc1CNC(=O)C1CCC1	CendR NRP1 mod 25
O=C(NC1CCCCC1)c1cc(S(=O)(=O)N2CCCC2)ccc1Cl	CendR NRP1 mod 22
Cc1cccc(CSc2ncnc3nc[nH]c23)c1	none
NC(=O)C1CCN(c2nc(-c3ccccc3N)cs2)CC1	CendR NRP1 mod 24.4
COc1ccc(C2CC(O)(c3ccccc3)Oc3cc(OC)ccc32)cc1 (stereo not given)	CendR NRP1 mod 26.4
Cc1[nH]c2ccccc2c1CC(=O)Nc1ccc(Nc2cccnc2)c(-c2ccc(C(C)(C)C)cc2)c1	none (no result: APOBEC3G inh, APOBEC3A inh, CendR NRP1 mod)
C#CCn1c(S(=O)(=O)Cc2ccccc2Cl)nc(-c2ccccc2)c1-c1ccccc1	none
O=C(c1ccncc1)N1CC[C@H]2[C@H](CCCN2Cc2ccccc2)C1	none (no result: APOBEC3G inh, APOBEC3A inh, CendR NRP1 mod)
Oc1ccccc1C=NCCN1CCN(CCN=Cc2ccccc2O)C1c1ccccc1O (stereo not given)	CendR NRP1 mod 22 (no result: APOBEC3G inh, APOBEC3A inh)
O=C(NCc1ccccn1)C1CCN(C2CCN(Cc3cccc(F)c3)CC2)CC1	CendR NRP1 mod 23.3 (no result: APOBEC3G inh, APOBEC3A inh)
COc1cccc(-c2nnc(Nc3nc4c(F)cccc4s3)o2)c1	CendR NRP1 mod 33
NC(=O)C1CCN(C(=O)CC2(CC(=O)O)CCCCC2)CC1	CendR NRP1 mod 26.8
COC(=O)[C@]12C[C@H](CC(=O)NCc3ccc(C)o3)C(=O)N(Cc3ccco3)C1=C[C@H](C(C)(C)C)O[C@@H]2C	none (no result: APOBEC3G inh, APOBEC3A inh, CendR NRP1 mod)
CC(=O)NS(=O)(=O)c1ccc(NC(=O)C(C)NS(=O)(=O)/C=C/c2ccccc2)cc1 (stereo not given)	CendR NRP1 mod 19.8
C=CCNc1cccc2c1S(=O)(=O)N[C@@H](CC(C)C)CO2	none (no result: APOBEC3G inh, APOBEC3A inh, CendR NRP1 mod)
O=C(COc1ccccc1O)N1CCN(C(=O)c2ccco2)CC1	CendR NRP1 mod 32.4
